Assay results taken from PubChem BioAssay AID485364 (National Center for Advancing Translational Sciences (NCATS), 2010).
About 11,000 (3.1%) of roughly 360,000 compounds were called active. A call without a number means that no potency is given here. Roughly 4% stayed inconclusive and do not appear here. Calls follow the shape of the dose curve; as a rule, active = well fitted inhibition curve with a large enough effect; inconclusive = small, poorly fitted or top-dose-only effect; inactive = no such curve, though single readings can be large or run the other way. Many of the other results were omitted from the sample, so actives are more common in it than they were.

Target: Schistosoma mansoni thioredoxin glutathione reductase (TGR) (UniProt Q962Y6)
Test: qHTS Assay for the Inhibitors of Schistosoma Mansoni Peroxiredoxins; also: nearly all actives have a fitted effect of over 60% in size
Conditions: purified TGR, DTNB reduction, TNB absorbance 405 nm; series mostly up to 114 µM
Summary of the method: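 TGR 20 nM + NADPH 100 uM (dispensed conc.), cpd preinc 15 min RT; start with NADPH (500 uM addition) then DTNB (15 mM addition). Kinetic TNB absorbance, 405 nm filter. Four-parameter Hill fit across titration.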
Potency is read from the fitted curve at half-maximal effect.

Row | Compound | Potency
1 | COC(=O)c1ccc(CSc2ccc3nnc(-c4ccccc4)n3n2)o1 | 56.2 µM (active)
2 | Cn1c(=O)c2c(SCC(=O)NCC3CCCO3)nc(-c3ccccc3F)nc2n(C)c1=O (stereo not drawn) | inactive
3 | COc1ccc(S(=O)(=O)n2nc(C)c(S(=O)(=O)N3CCCCCC3)c2C)cc1 | inactive
4 | OC(COCc1ccco1)CN1CCN(c2ccccc2)CC1 (stereo not drawn) | inactive
5 | CCN1C(=O)[C@H]2[C@@H](c3ccc(SC4CCCCC4)c(OC)c3)N[C@@](Cc3ccccc3)(C(=O)OC)[C@H]2C1=O | inactive
6 | COc1cccc(C2C(C(=O)Nc3ccc(C)cc3C)=C(C)Nc3c(C(=O)Nc4ccccc4)cnn32)c1 (stereo not drawn) | inactive
7 | COc1ccccc1/C=C/C(=O)NC1CC2CCC1C2 (stereo not drawn) | inactive
8 | Cc1ccc2onc(CC(=O)N3CCN(c4ccc(Cl)cc4)CC3)c2c1 | inactive
9 | Cc1ccc(S(=O)(=O)NCCSc2ccccc2)cc1[N+](=O)[O-] | inactive
10 | CCOC(=O)c1sc(NC(=O)CCN2CCOCC2)c(C(=O)OCC)c1C | inactive
11 | COC(=O)c1ccccc1NC(=O)c1ccc(COc2ccccc2Cl)o1 | inactive
12 | O=C(CCc1nnc(Cc2ccc3c(c2)OCO3)o1)NCCc1ccccc1Cl | 31.6 µM (active)
13 | CCc1ccc(Nc2ncc3c(n2)CC(c2ccco2)CC3=O)cc1 (stereo not drawn) | 39.8 µM (active)
14 | CCCCOC(=O)CSc1ncnc2sc3c(c12)CCC(C)C3 (stereo not drawn) | inactive
15 | O=C(/C=C/NNC(=O)c1cccc(Br)c1)c1ccccc1 | inactive
16 | Cc1ccc(N2C(=O)CC(Nc3cccc4ccccc34)C2=O)cc1 (stereo not drawn) | 22.4 µM (active)
17 | Cc1cccc(CSc2nc3ccncc3n2CC(=O)N(C)C2CCCCC2)c1 | inactive
18 | O=c1cc(-c2ccccc2)n2c(SCc3ccccc3)nnc2[nH]1 | inactive
19 | O=C(NC1CCN(Cc2ccccc2)CC1)c1ccc(Cn2c(=O)c3ccccc3n(Cc3cccc(F)c3)c2=O)cc1 | inactive
20 | Cc1[nH]c2ccccc2c1C(=O)CN1CCCC(C)C1 (stereo not drawn) | 25.1 µM (active)
21 | Cc1cc(=O)n2[nH]c(-c3sccc3-n3c(C)ccc3C)cc2n1 | 31.6 µM (active)

Row | Compound | Potency
22 | C/C(=N\Nc1ncc(Cl)cc1Cl)c1ccc(S(=O)(=O)NCc2ccco2)cc1 | inactive
23 | Cc1ccccc1C(=O)Nc1sc2c(c1C(=O)N1CCC(C)CC1)CCCC2 | inactive
24 | COc1cc(NC(=O)c2nc3ccccc3nc2C)cc(OC)c1OC | inactive
25 | Cc1nccn1CCCNC(=O)CC1C(=O)NCCN1Cc1ccc(Cl)c(F)c1 (stereo not drawn) | inactive
26 | CCOc1ccc(S(=O)(=O)N(CC(=O)NCCSCc2ccc(C)cc2)c2ccccc2)cc1 | inactive
27 | CCc1nc2c(cnn2-c2ccc(C)cc2)c(=O)n1-c1ccc(C)cc1 | inactive
28 | COc1ccc(C2=CC(c3ccccc3Cl)n3nc(-c4ccc(Cl)cc4)nc3N2)cc1 (stereo not drawn) | inactive
29 | O=C(COc1ccccc1)OCc1cc(=O)n2nc(-c3cccs3)sc2n1 | inactive
30 | COc1ccc(CC(=O)Nc2nc3n(n2)C(c2ccccc2)CC(=O)N3)cc1OC (stereo not drawn) | inactive
31 | COc1ccccc1CNS(=O)(=O)c1cc(Br)cc2c1N(C(C)=O)C(C)C2 (stereo not drawn) | inactive
32 | COc1cccc(-c2nc3n(n2)C(c2ccccc2Cl)C(C(N)=O)=C(C)N3)c1 (stereo not drawn) | inactive
33 | CCOC(=O)c1c(NC(=O)CCl)sc(C(=O)N(CC)CC)c1C | 35.5 µM (active)
34 | COc1ccc(Nc2ncc(C(=O)Nc3cc(C)ccc3OC)c3ccccc23)cc1 | inactive
35 | CCC1=Nc2cc(C(=O)NCC(C)c3ccccc3)ccc2Sc2ccc(C)cc21 (stereo not drawn) | inactive
36 | CCN1CCN(c2ncc3c(n2)CC(c2ccccc2O)CC3=O)CC1 (stereo not drawn) | inactive
37 | CC(=O)OC1=C(C(C)=O)N(Cc2ccccc2)S(=O)(=O)c2ccccc21 | inactive
38 | O=C(N/N=C/c1ccco1)c1csc2c1CCCC2 | 44.7 µM (active)
39 | O=C(Cc1ccc(-c2ccccc2)cc1)NC(c1ccccc1)c1ccccc1 | inactive
40 | CCOC(=O)N1CCN(CC(=O)c2ccc3c(c2)CCN3)CC1 | inactive
41 | COc1ccc(CNC(=O)Cc2coc3ccc(C(C)C)cc23)cc1 | inactive
42 | CCOC(=O)c1cc2c(=O)n3ccccc3nc2n(CC2CCCO2)c1=NC(=O)c1ccccc1Br (stereo not drawn) | inactive

Row | Compound | Potency
43 | Cc1cc(C)cc(C(=O)NCCN2CCOCC2)c1 | inactive
44 | O=C1CN(C(=O)COC(=O)C2CC(=O)N(Cc3ccco3)C2)c2ccccc2N1 (stereo not drawn) | 39.8 µM (active)
45 | CCOc1cc(C2c3c(-c4ccc(Br)cc4)n[nH]c3C(=O)N2c2ccc(Cl)cc2)ccc1O (stereo not drawn) | inactive
46 | CCC(Sc1nnc(-c2ccc(OC)cc2)c(-c2ccc(OC)cc2)n1)C(=O)NC1CCCCC1 (stereo not drawn) | inactive
47 | CCCCn1c(SCc2ncc(-c3ccccc3)o2)nc2cc(S(N)(=O)=O)ccc21 | 20 µM (active)
48 | CCOc1ccc(CNC(=O)c2ccc(CS(=O)c3ccccc3)o2)cc1 (stereo not drawn) | inactive
49 | CCOc1ccccc1NC(=O)C1=C(C)Nc2ncnn2C1c1ccc(NC(C)=O)cc1 (stereo not drawn) | inactive
50 | CC(CN1CCOCC1)c1ccccc1 (stereo not drawn) | inactive
51 | CCOc1ccccc1NC(=O)CCn1cnnn1 | inactive
52 | CCC1(C)CC(=O)c2c(ccc3oc(C(=O)Nc4ccc(C(C)=O)cc4)c(C)c23)O1 (stereo not drawn) | inactive
53 | CCOc1ccc(OCC)c(NC(=O)c2c(C)nn(-c3ccccc3)c2-n2cccc2)c1 | inactive
54 | Cc1ccc(-c2nc(CS(=O)CC(=O)NC3CCCC3)c(C)o2)cc1 (stereo not drawn) | 22.4 µM (active)
55 | COC(=O)c1ccc(NC(=O)C(C)N2C(=O)c3ccccc3C2=O)cc1 (stereo not drawn) | inactive
56 | CC1CCN(CC(=O)c2c[nH]c3ccccc23)CC1 | inactive
57 | CCOC(=O)c1ccc2c(c1)N(Cc1cccc(OC)c1)C(=O)c1ccccc1S2(=O)=O | inactive
58 | CC(=O)Nc1ccc(S(=O)(=O)N2CCn3cccc3C2C)cc1 (stereo not drawn) | 44.7 µM (active)
59 | CCCCCn1c(CCCNC(=O)c2ccccc2OC)nc2ccccc21 | inactive
60 | CCOc1ccccc1C(=O)NC1(C(F)(F)F)C(=O)Nc2c1c(=O)[nH]c(=O)n2-c1ccc(F)cc1 (stereo not drawn) | inactive
61 | CCN(Cc1ccccc1)S(=O)(=O)c1ccc2c(c1)CCCN2C(C)=O | inactive
62 | Fc1ccc(-c2nc(Nc3cccc(Cl)c3)nc3c2COc2ccccc2-3)cc1 | inactive
63 | CO/N=C(\C(=O)N[C@@H]1C(=O)N2C(C(=O)O)=C(COC(C)=O)CS[C@H]12)c1csc(N)n1 (stereo in doubt) | inactive
